Results published in PubChem BioAssay AID504339 (National Center for Advancing Translational Sciences (NCATS), 2011).
Among all 390,000 compounds or so, about 17,000 (4.4%) were called active. Roughly 8% stayed inconclusive and do not appear here. Many of the other results were omitted from the sample, so actives are more common in it than they were. A number with no mark means an inactive call. The call rests on the fitted dose curve; in most records, active means well fitted inhibition curve with a large enough effect; inconclusive means small, poorly fitted or top-dose-only effect; inactive means no such curve, though single readings can be large or run the other way.

The molecules below were run against Lysine-specific demethylase 4A (Homo sapiens) (UniProt O75164) (assay: qHTS Assay for Inhibitors of JMJD2A-Tudor Domain). Conditions: AlphaScreen JMJD2A-Tudor / H3K4me3 peptide binding; series mostly up to 114 µM; activity change, negative = inhibition: at the top concentration.
Source text: JMJD2A is a jumonji-domain-containing lysine demethylase that uses Fe(II) together with 2-OG to effect oxidative demethylation of histones. Methylation is one of many […] modification that affect epigenetic transcription. […] It is proposed that the functions of JmjD2A binding to the histones, is to maintain marks after they are installed and to spread the modifications by […], establishing a self-propagating cycle for rapid methylation over a large area of chromatin. […] Thus, small molecule targeting of the JMJD2A-tudor domain interaction with its target methylhistone mark is expected to enable sophisticated experiments probing the fine regulatory pathways leading to selective demethylation of a given methyllysine locus based on the methylation state of adjacent histone marks. A quantitative high throughput AlphaScreen has been developed to identify small molecule inhibitors based on a protocol published by NCGC and SGC [4].
Although AlphaScreen has significant advantages with its utility in a variety of epigenetic target assays, the primary screening data provided in this deposition should be used with caution due to the prevalence of screening artifacts. The top compound concentration tested was high (>100uM) in this assay, which increases number of actives and potential artifacts. An AlphaScreen counterscreen is highly recommended to be run against any putative actives to eliminate non-specific artifacts. Alternatively, one can use other AlphaScreen assays in PubChem to filter out promiscuous hits.
[1] Lee, J. et al. Distinct binding modes specify the recognition of methylated histone H3K4 and H4K20 by JMJD2A-tudor. Nat Struct Mol Biol. 15(1); 109-11. 2008. PMID: 18084306
[2] Yasgar, et al. Compound Management for Quantitative High-Throughput Screening. JALA. 2008 Apr;13(2):79-89. PMID: 18496600
[3] Inglese, et al. Quantitative high-throughput screening: a titration-based approach that efficiently identifies biological activities in large chemical libraries. Proc Natl Acad Sci. 1;103(31):11473-8. 2006. PMID: 16864780
[4] Quinn et al. A homogeneous method for investigation of methyl-dependent protein-protein interactions in epigenetics. Nucleic Acids Res., 38(2):e11. 2010. PMID: […]
[5] Baell,Holloway. New substructure filters for removal of pan assay interference compounds (PAINS) from screening libraries and for their exclusion in bioassays. J Med Chem. 53(7):2719-40. 2010. PMID: 20131845
NIH Molecular Libraries Probe Production Network [MLPCN]
NIH Chemical Genomics Center [NCGC]
Structural Genomics Consortium (SGC)
To each well of a 1,536w plate, 2ul of JMJD2A-Tudor (final 100nM) and 1ul biotinylated histone peptide methylated at Lys4 [b-H3(1-18)K4me3] (final 50nM) were added in 1x PBS buffer, pH 7.4, containing 0.01% Tween-20, using a nanoliter dispenser. Formation of a protein-peptide complex proceeded at room temperature for 30 min. A Kalypsys pin-tool transferred 23nl of library compound solution in DMSO to each well. Following a 30 min incubation of the protein-peptide complex with compounds at room temperature, a mixture of 40 µg/mL each streptavidin-coated donor and nickel chelate acceptor AlphaScreen beads (final 10 µg/mL) was added in a 1ul dispense for a final volume of 4ul, followed by a brief centrifugation (1000 rpm, 1 min). Plates were incubated protected from the light for 20 min at room temperature. Microplates were then read on an EnVision multilabel plate reader using the 1,536 plate HTS AlphaScreen aperture (excitation time 80 ms, measurement time 240 ms).
Further: nearly all actives have a fitted effect of over 50% in size.
On the % scale 0 is the no-effect control and ±100 the full control effect; potency means the concentration at half of the fitted maximal effect.

Lysine-specific demethylase 4A (Homo sapiens), sequence (O75164 whole entry, looked up, the tested form may be a part): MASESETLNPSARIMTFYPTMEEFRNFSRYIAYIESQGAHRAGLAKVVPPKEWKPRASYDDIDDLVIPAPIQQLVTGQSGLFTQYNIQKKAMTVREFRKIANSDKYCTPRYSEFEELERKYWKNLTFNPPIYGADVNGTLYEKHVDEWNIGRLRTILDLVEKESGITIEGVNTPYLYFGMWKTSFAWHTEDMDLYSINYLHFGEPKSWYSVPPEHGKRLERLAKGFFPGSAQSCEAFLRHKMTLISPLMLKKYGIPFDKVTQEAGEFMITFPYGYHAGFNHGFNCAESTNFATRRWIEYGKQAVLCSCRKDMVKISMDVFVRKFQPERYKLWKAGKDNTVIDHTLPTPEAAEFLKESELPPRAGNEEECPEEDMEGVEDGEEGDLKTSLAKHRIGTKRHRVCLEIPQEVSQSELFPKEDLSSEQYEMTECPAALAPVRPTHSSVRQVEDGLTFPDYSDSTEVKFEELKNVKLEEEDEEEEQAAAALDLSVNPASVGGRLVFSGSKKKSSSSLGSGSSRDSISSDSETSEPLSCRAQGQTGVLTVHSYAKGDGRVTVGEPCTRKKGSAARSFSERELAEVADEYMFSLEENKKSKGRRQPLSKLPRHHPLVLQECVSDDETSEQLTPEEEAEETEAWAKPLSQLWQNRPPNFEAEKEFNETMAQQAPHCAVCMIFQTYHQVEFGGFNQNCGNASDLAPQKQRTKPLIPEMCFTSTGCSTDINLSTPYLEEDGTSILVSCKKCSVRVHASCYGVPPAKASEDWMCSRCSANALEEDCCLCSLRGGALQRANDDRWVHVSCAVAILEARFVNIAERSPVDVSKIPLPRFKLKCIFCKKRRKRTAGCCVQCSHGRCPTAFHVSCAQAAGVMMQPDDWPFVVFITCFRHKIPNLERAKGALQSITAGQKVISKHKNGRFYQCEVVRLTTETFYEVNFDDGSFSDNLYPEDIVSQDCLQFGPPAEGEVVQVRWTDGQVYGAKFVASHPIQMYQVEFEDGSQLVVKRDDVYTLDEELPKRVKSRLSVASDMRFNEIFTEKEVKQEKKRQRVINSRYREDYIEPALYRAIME

Row | SMILES | activity change, negative = inhibition | Potency
1 | COC(=O)c1ccccc1S(=O)(=O)Nc1ccc(OC)cc1 | -26.2% | 
2 | Cc1cccc(NC(=O)N2CCN(C)c3ncccc32)c1C | -19.5% | 
3 | CCc1ccccc1NC(=O)N1CCC2(CC1)Oc1ccccc1C(=O)N2Cc1ccccc1F | -9.82% | 
4 | Cc1n[nH]c(=S)n1/N=C/c1ccc(Br)o1 |  | 7.94 µM (active)
5 | O=C(C1CCN(C2CCN(Cc3cccc4c3OCO4)CC2)CC1)N1CCOCC1 | -4.11% | 
6 | C=CC1=C(C(=O)O)N2C(=O)[C@@H](NC(=O)/C(=N\OCC(=O)O)c3csc(N)n3)[C@H]2SC1 |  | 20 µM (active)
7 | CN(CC(=O)Nc1ccc(N2CCOCC2)cc1)CC(=O)Nc1ccccc1[N+](=O)[O-] | -5.3% | 
8 | COc1ccc2c(c1OC)C(=O)N(c1ccc(O)cc1)C2 | 0% | 
9 | CCN(CC)S(=O)(=O)c1cccc(NC(=O)c2ccc(S(=O)(=O)N3CCCC3)cc2)c1 | -24.2% | 
10 | Cc1ccc(N2CC(C(=O)Nc3ccc(S(=O)(=O)N4CCCC4)cc3)CC2=O)cc1C (centres undefined) | -14.3% | 
11 | Cc1ccc(CNC(=O)C2(C(F)(F)F)C/C(=C\CCO)CCCO2)o1 (centres undefined) | -18.6% | 
12 | O=[N+]([O-])c1ccc(S(=O)(=O)N2CCN(c3nc(-c4ccccc4)nc4ccccc34)CC2)cc1 | -12.1% | 
13 | Cc1[nH]n(-c2ccc([N+](=O)[O-])cc2)c(=O)c1C=NCCN1CCN(C(=O)c2ccccc2F)CC1 | -10.6% | 
14 | COc1ccc(-c2cc(C(=O)NC(Cc3c[nH]c4ccccc34)C(=O)O)c(C)o2)cc1OC (centres undefined) |  | 22.4 µM (active)
15 | C=CCn1c(SCC(=O)NC23CC4CC(CC(C4)C2)C3)nc(O)cc1=O | -12.3% | 
16 | Cc1cc(C)cc(N(CC(=O)NC2CCCC2)C(=O)CCC(=O)Nc2nccs2)c1 | -13.3% | 
17 | N#Cc1c(-c2ccccc2)c(-c2ccccc2)n[nH]c1=O | -7.47% | 
18 | O=C(CN1C(=O)c2ccc([N+](=O)[O-])cc2C1=O)Nc1nnc(C2CC2)s1 |  | 79.4 µM (active)
19 | O=C(CCSCc1ccccc1F)N1CCN(c2ccc(Cl)cc2)CC1 | -19% | 
20 | CCOC(=O)c1cc2c(=O)n3ccccc3nc2n(CC2CCCO2)c1=NC(=O)c1ccccc1Br (centres undefined) | 5.12% | 
21 | COc1ccc(N=Nc2c(-c3ccc(OC)cc3)[nH]oc2=O)cc1 | -21.8% | 
22 | Cc1cccc(NC(=O)COc2ccc(Br)cc2C)n1 | -4.13% | 
23 | O=C1Nc2cc(C(=O)N3CCN(c4ccc(F)cc4)CC3)ccc2NC1CSCc1cccc(F)c1 (centres undefined) |  | 20 µM (active)
24 | CSc1ccc(NC(=O)Cn2nnnc2-c2ccccc2F)cc1 | -16.4% | 
25 | Cc1ccc(/C=C/C(=O)Nc2cc(S(=O)(=O)N3CCCCCC3)ccc2OCC(F)(F)F)o1 | -8.97% | 

Row | SMILES | activity change, negative = inhibition | Potency
26 | Cc1cc(C)cc(NC(=O)NC2CCCCCCC2)c1 | -2.76% | 
27 | CCc1ccc(NC(=O)CN2C(=O)CCSc3ccc(S(=O)(=O)N4CCCC4)cc32)cc1 | -8.95% | 
28 | COc1ccc(NCCc2ccccn2)cc1 |  | 79.4 µM (active)
29 | CC(=O)N=c1ncn(CC(COC(C)=O)OC(C)=O)c2nc[nH]c12 (centres undefined) | -9.65% | 
30 | COc1ccc(-n2c(C)cc(C(=O)COC(=O)c3cc(OC)c(OC)cc3NC(=O)c3cccs3)c2C)cc1 | -16.8% | 
31 | OCCNCc1cccc(OCc2ccccc2Cl)c1 | 1.38% | 
32 | CCOc1cc(C2C(C(=O)OC(C)C)=C(C)NC3=C2C(=O)CCC3)cc([N+](=O)[O-])c1O (centres undefined) | -4.86% | 
33 | CCc1n[nH]c(=S)n1/N=C/c1c[nH]c2ccc(Br)cc12 | -20% | 
34 | CCc1ccc(NC(=O)Cn2c(=O)n(CCC(=O)NCc3ccc4c(c3)OCO4)c(=O)c3ccccc32)cc1 | -9.21% | 
35 | O=C(CCSCc1cccc(F)c1)NCc1ccccc1 | -0.612% | 
36 | Cc1cc(C)c(NC(=O)c2cc3sc(Cl)cc3n2C)c(C)c1 | -1.09% | 
37 | O=C(Cc1ccccc1)NNC(=O)C1CCN(c2ncccn2)CC1 | 2.84% | 
38 | CC/C=C/C(=O)N1CC2(CC(c3cccc(NC(=O)CC)c3)=NO2)C[C@H]1C(N)=O (some centres undefined) | -15.5% | 
39 | O=C(NC1CC(=O)N(c2ccc(Cl)cc2)C1)C1CCCC1 (centres undefined) | -2.92% | 
40 | CCc1ccc(OCC(=O)N(Cc2ccccc2)C2CCS(=O)(=O)C2)cc1 (centres undefined) | -8.83% | 
41 | Cc1cc(=O)oc2cc(OC(C)C(=O)Nc3ccc(N4CCOCC4)cc3)ccc12 (centres undefined) |  | 89.1 µM (active)
42 | CCN(CC)CCCN=Cc1c(O)n(-c2ccc(C)cc2)c(=O)c2ccccc12 | -18.3% | 
43 | CCCCC(CC)CNCc1cccn1CCN1CCOCC1 (centres undefined) |  | 28.2 µM (active)
44 | CCOc1ccc(CNC(=O)Cn2cc3c(n2)-c2c(oc(C(=O)N4CCCC4)c2C)CC3)cc1 | -14.7% | 
45 | Cc1ccc(S(=O)(=O)NCCC(c2ccccc2)c2ccccc2)cc1C(=O)O |  | 79.4 µM (active)
46 | Cc1ccc(Nc2ccc3cc(S(=O)(=O)N4CCCCC4)ccc3n2)cc1F | 48.7% | 
47 | COCCCNC(=O)C1CC(=O)N(CCc2ccccc2)C1 (centres undefined) | -5.84% | 
48 | Cc1cccc(N2CCN(C(c3ccccc3)c3nnnn3CC3CCCO3)CC2)c1C (centres undefined) | -8.9% [at 11.4 µM] | 
49 | CCS(=O)(=O)c1nc(S(=O)(=O)c2ccc(C)cc2)c(NCc2ccc(Cl)cc2)s1 | -5.37% | 
